In PubChem BioAssay one finds composite z-score and z-score data, which are given here for 5 molecules.

Assay [1] in a line: binders of probe aFSTL3 on microarray, primary screen, stem cell growth factor project, biochemical, small-molecule microarray, fluorescence 635/667 (AID 1064).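 Note: measures binding of the biotinylated anti-FSTL3 antibody to printed compounds.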 As to conditions: higher = more signal.
Assay [2] can be described thus: binders from COS7 lysate, DM2A8 probe, primary screen, torsin A project, cell lysate, small-molecule microarray, fluorescence 635/667 (AID 1065). As to conditions: higher = more signal, COS7 lysate expressing mutant human TOR1A.
The nature of assay [3]: binders of probe aFGF2 on microarray, primary screen, stem cell growth factor project, biochemical, small-molecule microarray, fluorescence 635/667 (AID 1067).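 Note: measures binding of biotinylated aFGF2 protein to printed compounds on slides; z-score merges feature fluorescence and signal-to-noise across triplicate slides.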 As to conditions: higher = more signal.
Assay [4] can be described thus: binders of probe aFGF10 on microarray, primary screen, stem cell growth factor project, biochemical, small-molecule microarray, fluorescence 635/667 (AID 1071).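 Note: score merges 667 nm spot intensity and signal to noise from triplicate slides.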 As to conditions: higher = more signal.
Assay [5] concerns the target Neurogenic locus notch homolog protein 2 (Homo sapiens) (UniProt Q04721). Put plainly: Notch2 binders on small-molecule microarrays, primary screen, biochemical, small-molecule microarray, 635 nm fluorescence, stem cell growth factors (AID 1073). As to conditions: Notch2 binding, higher = more signal.
The target in assay [6] is Pro-neuregulin-1, membrane-bound isoform (Homo sapiens) (UniProt Q02297). The assay can be described thus: NRG1 binders on small-molecule microarrays, primary screen, psychiatric disease protein project, biochemical, small-molecule microarray, fluorescence 635/667 (AID 1075).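 Note: score combines 667 nm spot fluorescence with signal to noise.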 As to conditions: NRG1 binding, 635 nm fluorescence, higher = more signal.
Sequence of Pro-neuregulin-1, membrane-bound isoform (Homo sapiens) (Q02297 whole entry, looked up, the tested form may be a part, canonical isoform): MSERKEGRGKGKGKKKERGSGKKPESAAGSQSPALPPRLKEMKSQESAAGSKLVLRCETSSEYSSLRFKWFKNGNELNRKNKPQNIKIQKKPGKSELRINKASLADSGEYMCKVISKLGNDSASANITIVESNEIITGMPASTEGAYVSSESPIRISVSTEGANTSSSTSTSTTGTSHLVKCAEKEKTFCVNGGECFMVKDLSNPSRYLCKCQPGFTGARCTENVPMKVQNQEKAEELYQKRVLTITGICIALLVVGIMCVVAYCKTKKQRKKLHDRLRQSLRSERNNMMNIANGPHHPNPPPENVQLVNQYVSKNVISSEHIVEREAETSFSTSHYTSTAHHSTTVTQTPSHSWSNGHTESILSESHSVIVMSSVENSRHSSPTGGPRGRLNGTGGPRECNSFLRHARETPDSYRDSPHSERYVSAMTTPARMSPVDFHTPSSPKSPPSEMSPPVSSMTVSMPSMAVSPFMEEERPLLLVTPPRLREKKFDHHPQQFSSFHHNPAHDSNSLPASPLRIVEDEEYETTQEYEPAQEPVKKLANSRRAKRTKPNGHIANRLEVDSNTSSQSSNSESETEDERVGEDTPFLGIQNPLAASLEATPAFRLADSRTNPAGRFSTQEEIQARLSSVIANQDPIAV
In assay [7] the test system is Neuregulin-1 EGF-like domain. The assay can be described thus: binders of neuregulin-1 EGF-like domain, primary screen, biochemical, small-molecule microarray, 635 nm fluorescence (AID 1081).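 Note: binding of the protein to compounds printed on small-molecule microarray slides.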 As to conditions: small-molecule microarray binding, higher = more signal.
The nature of assay [8]: FRG1 promoter luciferase signal modulators, primary screen, FRG1 inhibition for FSHD, cell-based, C2C12 myotubes, firefly/Renilla luciferase, luminescence (AID 1084). As to conditions: higher = more signal, called active from +8 up or from −8 down.
The nature of assay [9]: binders of probe aFST on microarray, primary screen, stem cell growth factor project, biochemical, small-molecule microarray, fluorescence 635/667 (AID 1086).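 Note: score merges 667 nm fluorescence with signal-to-noise of each printed compound spot.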 As to conditions: higher = more signal.
Assay [10] in a line: binders of probe aHhip on microarray, primary screen, stem cell growth factor project, biochemical, small-molecule microarray, fluorescence 635/667 (AID 1087).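 Note: score merges spot fluorescence at 667nm with spot signal to noise ratio.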 As to conditions: higher = more signal.
Assay [11] relates to PRMT1 (protein arginine N-methyltransferase 1). The assay can be described thus: PRMT1 binders on small-molecule microarrays, primary screen, biochemical, small-molecule microarray, 635 nm fluorescence (AID 1088).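 Note: binding of Prmt1 protein to compounds spotted on small-molecule microarray slides.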 As to conditions: small-molecule microarray binding, higher = more signal.
Assay [12] in a line: yeast growth modulation, basal conditions, primary screen, YJM789 clinical isolate, OD600, 24 h (AID 1089).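 Note: growth of clinical yeast isolate S. cerevisiae YJM 789 seeded 1000 cells per well; test concentration not given here.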 As to conditions: S. cerevisiae YJM789 growth, higher = more signal, called active from +8 up or from −8 down.
Assay [13] is described as follows: fission yeast growth modulation, primary screen, strain 972, OD600, 24 h, no modulator (AID 1090).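 Note: basal condition with compound alone and no growth modifier present; test concentration not given here.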 As to conditions: S. pombe 972 growth, higher = more signal, called active from +8 up or from −8 down.
A short description of assay [14]: S. cerevisiae growth modulation with rapamycin, primary screen, strain BY4716, OD600, 96 h (AID 1091). Note: test concentration not given here. As to conditions: higher = more signal, called active from +8 up or from −8 down.
The target in assay [15] is Torsin-1A-interacting protein 2 (Homo sapiens) (UniProt Q8NFQ8). Put plainly: LULL1 binders on small-molecule microarray, primary screen, cell lysate, human LULL1 lysate, 635/667 nm fluorescence (AID 1092).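 Note: probe is lysate of COS7 cells overexpressing human LULL1; score merges per-feature 667 nm fluorescence with signal-to-noise.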 As to conditions: hLULL1 lysate binding, 635 nm fluorescence, higher = more signal.
Sequence of Torsin-1A-interacting protein 2 (Homo sapiens) (Q8NFQ8 whole entry, looked up): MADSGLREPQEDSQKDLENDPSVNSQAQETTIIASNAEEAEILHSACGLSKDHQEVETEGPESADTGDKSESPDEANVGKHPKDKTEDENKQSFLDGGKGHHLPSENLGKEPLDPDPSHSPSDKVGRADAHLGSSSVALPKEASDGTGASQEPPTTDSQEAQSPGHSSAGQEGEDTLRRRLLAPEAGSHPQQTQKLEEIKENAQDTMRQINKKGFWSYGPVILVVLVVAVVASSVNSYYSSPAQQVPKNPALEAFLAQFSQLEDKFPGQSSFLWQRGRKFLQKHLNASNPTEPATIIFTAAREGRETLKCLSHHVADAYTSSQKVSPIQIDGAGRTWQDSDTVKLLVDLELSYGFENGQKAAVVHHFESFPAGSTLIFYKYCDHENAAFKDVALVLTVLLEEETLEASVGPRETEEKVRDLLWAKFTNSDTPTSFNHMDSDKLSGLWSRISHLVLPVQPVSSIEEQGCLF
Assay [16] is described as follows: E. coli growth modulation, two-sided OD650, primary screen, E. coli filamentation project, strain DRC41, 24 h (AID 1093).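 Note: MC1000 strain lacking acrAB efflux and sulA so SOS filamentation is blocked; test concentration not given here.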 As to conditions: OD650, 24 h, higher = more signal, called active from +8 up or from −8 down.
Assay [17] can be described thus: small-molecule microarray binders of probe aLefty2, primary screen, biochemical, biotinylated probe, 635/667 nm fluorescence (AID 1094).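 Note: score merges spot fluorescence near 667 nm with spot signal-to-noise ratio.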 As to conditions: higher = more signal.
The test system of assay [18] is Noggin (protein binding on small-molecule microarray). The assay can be described thus: Noggin binders on small-molecule microarray, primary screen, biochemical, 635/667 nm fluorescence (AID 1095).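 Note: score merges 667 nm feature fluorescence with signal to noise over triplicate slides.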 As to conditions: 635 nm fluorescence, higher = more signal.
Assay [19] has as its target Neurogenic locus notch homolog protein 3 (Homo sapiens) (UniProt Q9UM47). Put plainly: NOTCH3 binders on small-molecule microarray, primary screen, biochemical, 635/667 nm fluorescence (AID 1096). As to conditions: NOTCH3 binding, 635 nm fluorescence, higher = more signal.
Assay [20] can be described thus: small-molecule microarray binders of probe aEGFR, primary screen, biochemical, biotinylated probe, 635/667 nm fluorescence (AID 1097).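 Note: probe is a biotinylated anti-EGFR antibody binding compounds printed on slides; score combines fluorescence near 667 nm and signal to noise of each spot.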 As to conditions: higher = more signal.

Each structure is given as a SMILES string. The source made the active and inactive calls.

Sequence of Neurogenic locus notch homolog protein 3 (Homo sapiens) (Q9UM47 whole entry, looked up): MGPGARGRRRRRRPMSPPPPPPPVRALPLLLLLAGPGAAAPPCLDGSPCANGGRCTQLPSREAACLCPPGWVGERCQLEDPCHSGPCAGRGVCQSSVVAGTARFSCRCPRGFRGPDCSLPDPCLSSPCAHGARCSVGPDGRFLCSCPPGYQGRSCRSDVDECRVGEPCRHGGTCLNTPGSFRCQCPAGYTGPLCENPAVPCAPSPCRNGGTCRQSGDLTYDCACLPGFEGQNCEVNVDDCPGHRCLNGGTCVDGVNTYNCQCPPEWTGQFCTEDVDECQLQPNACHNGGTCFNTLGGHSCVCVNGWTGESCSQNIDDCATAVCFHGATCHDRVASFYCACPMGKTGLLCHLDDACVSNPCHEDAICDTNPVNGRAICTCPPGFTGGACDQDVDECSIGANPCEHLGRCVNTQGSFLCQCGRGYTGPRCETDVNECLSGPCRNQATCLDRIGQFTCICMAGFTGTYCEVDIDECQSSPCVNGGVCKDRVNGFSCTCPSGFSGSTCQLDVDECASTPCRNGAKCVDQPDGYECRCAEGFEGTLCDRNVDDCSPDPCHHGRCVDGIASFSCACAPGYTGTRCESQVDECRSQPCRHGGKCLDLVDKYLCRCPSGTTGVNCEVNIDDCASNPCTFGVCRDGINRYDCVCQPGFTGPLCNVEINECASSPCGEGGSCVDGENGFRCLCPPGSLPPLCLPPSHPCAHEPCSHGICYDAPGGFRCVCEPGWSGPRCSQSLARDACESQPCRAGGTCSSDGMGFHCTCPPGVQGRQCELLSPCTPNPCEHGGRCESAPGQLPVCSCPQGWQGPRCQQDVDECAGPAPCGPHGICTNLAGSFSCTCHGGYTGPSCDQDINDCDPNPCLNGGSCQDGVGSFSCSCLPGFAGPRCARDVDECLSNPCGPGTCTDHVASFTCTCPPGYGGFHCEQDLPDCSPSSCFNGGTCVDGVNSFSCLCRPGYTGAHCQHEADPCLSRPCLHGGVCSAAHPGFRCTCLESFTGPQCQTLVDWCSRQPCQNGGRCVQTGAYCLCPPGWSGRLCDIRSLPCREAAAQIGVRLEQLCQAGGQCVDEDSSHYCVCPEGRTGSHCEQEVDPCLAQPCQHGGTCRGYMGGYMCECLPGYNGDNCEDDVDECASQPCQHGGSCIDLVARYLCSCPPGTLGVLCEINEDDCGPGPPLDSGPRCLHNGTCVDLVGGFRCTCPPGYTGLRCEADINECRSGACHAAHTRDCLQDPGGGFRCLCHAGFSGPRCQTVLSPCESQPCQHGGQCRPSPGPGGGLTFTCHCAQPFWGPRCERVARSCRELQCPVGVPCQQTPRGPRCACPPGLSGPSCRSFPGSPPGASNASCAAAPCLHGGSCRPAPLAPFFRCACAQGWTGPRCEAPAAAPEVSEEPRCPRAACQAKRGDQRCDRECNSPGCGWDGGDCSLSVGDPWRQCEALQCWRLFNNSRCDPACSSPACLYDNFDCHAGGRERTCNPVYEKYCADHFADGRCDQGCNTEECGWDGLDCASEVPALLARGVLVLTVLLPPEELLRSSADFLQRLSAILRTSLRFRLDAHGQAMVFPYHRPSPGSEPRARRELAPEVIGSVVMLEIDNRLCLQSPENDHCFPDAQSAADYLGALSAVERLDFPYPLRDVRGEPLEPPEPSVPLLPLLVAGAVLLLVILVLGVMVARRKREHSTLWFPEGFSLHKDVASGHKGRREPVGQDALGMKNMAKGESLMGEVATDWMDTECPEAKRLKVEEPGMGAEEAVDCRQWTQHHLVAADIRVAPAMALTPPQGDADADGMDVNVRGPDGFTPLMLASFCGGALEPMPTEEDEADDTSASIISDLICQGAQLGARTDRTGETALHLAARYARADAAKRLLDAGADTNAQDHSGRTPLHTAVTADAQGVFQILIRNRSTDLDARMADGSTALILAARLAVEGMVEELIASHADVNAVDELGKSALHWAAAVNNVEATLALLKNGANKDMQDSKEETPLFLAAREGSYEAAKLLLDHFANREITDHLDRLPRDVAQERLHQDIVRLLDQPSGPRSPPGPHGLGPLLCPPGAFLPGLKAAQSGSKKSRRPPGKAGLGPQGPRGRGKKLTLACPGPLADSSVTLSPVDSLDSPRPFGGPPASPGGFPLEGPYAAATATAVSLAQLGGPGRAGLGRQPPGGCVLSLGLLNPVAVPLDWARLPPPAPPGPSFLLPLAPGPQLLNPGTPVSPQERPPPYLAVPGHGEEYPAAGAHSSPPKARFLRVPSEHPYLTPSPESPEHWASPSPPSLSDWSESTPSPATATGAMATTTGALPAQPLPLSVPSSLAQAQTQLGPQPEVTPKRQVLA

Take `Cc1ccc(F)cc1S(=O)(=O)N[C@H]1CCN(Cc2ccc(OC(C)C)cc2)C1`: the composite z-score in assay [1] is -0.347; in [2], 0.325; in assay [3], -0.201; in assay [4], -0.0293; in assay [5] it was -0.563; in assay [6], -0.0273. For the same molecule, the composite z-score in assay [7] is 0.629; in assay [9] it was 0.101; in assay [10] it was -0.132; in assay [11], 1.48; in [15], 1.17; in assay [17] it was -0.218. The composite z-score in [18] is 1.41; in assay [19], 0.0527; in [20], -0.18. Further, the z-score in assay [8] is -1.84 (inactive); in assay [12], -1.09 (inactive); in [13], -13.1 (active); in assay [14], -1.03 (inactive); in [16], -2.66 (inactive).
On to `C[C@@H]1ON(c2ccc(I)cc2)[C@H](c2cccc(NC(=O)OCC3c4ccccc4-c4ccccc43)c2)[C@H]1C(=O)N1C(=O)OC[C@H]1Cc1ccccc1`, for which the composite z-score in assay [1] is -0.162; in assay [2] it was 0.382; in assay [3], -0.132; in [4], 0.15; in [5], 0.524; in [6], 0.608. Further, the composite z-score in assay [7] was found to be 0.0222; in assay [9], 0.0393; in assay [10] it was 0.132; in assay [11], 0.908; in assay [15], 0.77; in assay [17] it was 0.437. For the same molecule, the results for the composite z-score in assay [18], in assay [19] and in assay [20] were 0.493, 0.893 and 0.0773, respectively. Moreover, the z-score in assay [8] was 0.108 (inactive); in assay [12], 0.882 (inactive); in [13] it was 0.534 (inactive); in assay [14], 1.33 (inactive); in assay [16], 1.28 (inactive).
As for `CO[C@H]1O[C@H](CO)[C@@H](OC(=O)Nc2ccccc2)[C@H](OC(=O)Nc2ccccc2)[C@H]1OC(=O)Nc1ccccc1`, the composite z-score was -0.114 in assay [1]; 0.0396 in [2]; 0.118 in [3]; 1.17 in assay [4]; 0.971 in assay [5]; 0.888 in [6]. Also, the composite z-score in assay [7] is 1.34; in assay [9], 0.0643; in assay [10], -0.0296; in assay [11], 1.43; in assay [15], 3.49; in assay [17], -0.134. In addition, the composite z-score in [18] is 0.772; in assay [19] it was 0.814; in [20], -0.0978. The z-score was 0.921 (inactive) in assay [8]; 1.55 (inactive) in [12]; 0.759 (inactive) in [13]; 0.997 (inactive) in [14]; 0.758 (inactive) in assay [16].
Consider `CC(C)C(O)C1C=CC2C(=O)NC(=O)C2N1Nc1ccccn1` (stereo not given), for which the composite z-score in [1] is 0.359; in [2], -0.103; in [3], -0.0502; in assay [4], 0.138; in assay [5] it was 0.926; in [6], 0.306. Moreover, the composite z-score in assay [7] was 1.1; in [9], 0.547; in assay [10], 0.151; in [11], 0.522; in assay [15], 1.92; in assay [17], 0.0894. Besides, the composite z-score in assay [18] was -0.0878; in [19], 0.301; in [20], -0.109. Further, the z-score in [8] is 0.944 (inactive); in [12], 1.02 (inactive); in [13], 1.68 (inactive); in assay [14], 0.56 (inactive); in assay [16], -0.847 (inactive).
Take `COc1ccc(C(O)C2C=CC3C(=O)N(c4ccccc4)C(=O)C3N2Nc2ccc([N+](=O)[O-])cc2)c2ccccc12` (stereo not given): the composite z-score in assay [1] is 0.138; in assay [2], 0.263; in [3], 0.0688; in [4] it was 0.852; in [5] it was 1.6; in assay [6], 1.75. Moreover, the composite z-score in [7] came to 1.27; in assay [9], 0.812; in assay [10] it was 0.251; in assay [11], 1.53; in assay [15], 3.38; in assay [17] it was 0.0798. Besides, the composite z-score was -0.268 in [18], 1.07 in assay [19] and -0.0076 in assay [20]. Also, the z-score in assay [8] is 0.337 (inactive); in assay [12], -0.861 (inactive); in assay [13], 1.68 (inactive); in assay [14] it was 2.3 (inactive); in assay [16], -0.824 (inactive).
